# Screening data from PubChem.
# This is a sample that favours compounds with a hit; in the whole collection about 13% have one here.
# Pf growth 96h: inhibits malaria parasite growth, 96 h | hit rate 6.9% among 320,000 | Potency, µM (titrated, usually from 28.7 µM), without a hit: at the highest dose activity change, negative = inhibition, actives largely listed as inhibitors | P. falciparum luciferase reporter growth, 96 h; further: potency means the concentration at half of the fitted maximal effect
#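 Two parasite generations (96 h, 37 C, 5% CO2) of compound exposure in infected erythrocytes (0.05% parasitemia, 2% hematocrit). Luciferase-reporter P. falciparum; decreased luminescence indicates inhibited growth, aimed at apicoplast-acting delayed death.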
# HCMV inh: blocks human cytomegalovirus replication; hit rate 4.5% among 410,000; activity change, negative = inhibition, % at 57.5 µM; HFF cells, HCMV-luciferase reporter, 72 h; stronger effect = lower value; in the data active means activity change below about -60%; inconclusive means no clear call, values can overlap the other calls; inactive means above about -39%
#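 Steps: HFFs plated, 16 h 37C; compounds added; HCMV-luciferase added to MOI 1 PFU/cell; 72 h 37C; OneGlo reagent, 5 min room temperature; luminescence read, normalized to controls.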
# Pf growth 48h: P. falciparum growth inhibition at 48 hours (one generation); P. falciparum luciferase growth in erythrocytes, 48 h; Potency, µM (top dose mostly 28.7 µM), without a hit: top-dose activity change, negative = inhibition, usual class: inhibitors; hit rate 5.9% among 310,000; AID 504832; further: potency means the concentration at half of the fitted maximal effect
#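 Parasite viability was followed by luminescence of a genomically integrated firefly luciferase. Cultures held 0.1% parasitemia at 2% hematocrit (final), incubated under 5% CO2 at 37 C.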
# HCV inh: inhibitors of hepatitis C virus infection. Huh7.5.1 HCVcc-Cre infection, luciferase reporter, 44 h. Potency, µM (titrated, usually from 41.8 µM), without a hit: at the top dose activity change, negative = inhibition, actives largely listed as inhibitors. hit rate 3.4% among 340,000. AID 651820; further: potency means the concentration at half of the fitted maximal effect
#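 HCVcc-Cre virus at an moi near 0.5 was added right after compound to cells cultured 4 h from seeding (1,000 cells/well). Luciferase activity was determined 44 h later, 15 min after substrate addition at RT.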
# * = called active by the depositor; ? = inconclusive; . = no result given; ! = a repeat was not active; [ ] = dose if it differs, or a comment. Unless noted, the call rests on the fitted dose curve; in most records, active means well fitted inhibition curve with a large enough effect; inconclusive means small, poorly fitted or top-dose-only effect, or another doubt; inactive means no such curve, though single readings can be large or run the other way. On the % scale 0 is the no-effect control and ±100 the full control effect.
SMILES,Pf growth 96h,HCMV inh,Pf growth 48h,HCV inh
COc1ccc(OC)c(NC(=O)[C@H](CSCc2ccccc2)N2Cc3ccccc3C2=O)c1,.,-5,.,.
O=S(=O)(Nc1ccc(-c2ccc(N3CCCC3)nn2)cc1)c1cccc(C(F)(F)F)c1,.,-1,.,.
CN(C)S(=O)(=O)c1ccc2c(c1)/C(=C/c1cc3c([nH]1)CCCC3)C(=O)N2,1.3µM*,108,2.1µM*,?
COc1ccc(Cn2c(-c3ccccc3)nc3c(c(=O)c4ccccc4n3C)c2=O)cc1,12µM*,-8,-15%,-6%
Cc1cc(=O)oc2cc(OC(=O)c3cncc(Br)c3)ccc12,16%,-103*,-6%,26%
NC(=O)c1oc2ccccc2c1NC(=O)c1ccc(F)cc1,7%,83,4%,?
COC(=O)NC(NC(=S)Nc1cccc(C)c1)C(Cl)(Cl)Cl (configuration not stated),-22%,-34,?,-16%
N=C1/C(=C/c2cccn2Cc2ccc(F)cc2)C(=O)N=C2SC=CN12,53%[5.75 µM],-15,-28%,-13%
COc1ccc(OCC(=O)NNC(=O)c2ccccn2)cc1,48%,83,?,-9%
CCN(Cc1nc2cc(Cl)ccc2c(=O)[nH]1)C(=O)c1ccc(C)c(NC(=O)c2ccco2)c1,8.3µM*,-38,9.3µM*,?
Cc1cccc(NCCC(=O)c2ccc(Br)cc2)c1,34%,-1,13%,-7%
COc1ccc(-c2nsc(NC(=O)c3oc4ccccc4c3C)n2)cc1,.,1,.,.
CCCCN1CNC(=S)N(Cc2ccccc2)C1,9.3µM*,4,9%,37%
O=C1SC(c2ccccc2)=C/C1=C\N1CCCCC1,?,100,5%,11µM*
Cn1c(SCc2cccc(Br)c2)nc2ccccc2c1=O,?,-30,-5%,22µM*
COc1ccccc1NC(=O)N1CCN(c2ccc3nnc(-c4ccc(F)cc4)n3n2)CC1,?,-76*!,?,-19%
CCc1ccc(NC(=O)C(=O)NCC(c2cccnc2)N2CCN(Cc3ccccc3)CC2)cc1 (configuration not stated),.,-14,.,.
Cc1ccc(S(=O)(=O)n2cc(C=O)c3ccccc32)cc1,9%,26,5%,-28%
O=C(Nc1cccc(S(=O)(=O)N2CCCCC2)c1)C1COc2ccccc2O1 (configuration not stated),.,-10,.,10µM*
Cc1ccc(S(=O)(=O)N2CCCCC2)cc1NC(=O)C1COc2ccccc2O1 (configuration not stated),.,11,.,.
COc1ccc(C(=O)NC(c2ccccc2Cl)c2cc(Cl)c3cccnc3c2O)cc1 (configuration not stated),.,-98*,.,.
CCOC(=O)c1c(-c2ccc(OC)cc2)csc1NC(=O)CCN1CCOCC1,5.9µM*,-26,12µM*,?
CCOC(=O)c1nnc2c(-c3ccc(Cl)cc3)c(C)nn2c1N,.,-25,.,.
CCCNC(=O)C1(C)CCN(C(=O)c2cccc(C(F)(F)F)c2)C1 (configuration not stated),.,-7,.,.
CCn1c(CNC(=O)C23CC4CC(CC(C4)C2)C3)nnc1SCC(=O)Nc1ccc(C)cc1,.,14,.,.
SMILES,Pf growth 96h,HCMV inh,Pf growth 48h,HCV inh
CCCCOc1ccc(C(=O)Nc2ccc(N3CCN(C(C)=O)CC3)cc2)cc1,53%,-30,.,-18%
CCOC(=O)c1c(CSc2ccsc2)n(C)c2cc(Br)c(O)c(CN(C)C)c12,?,-6,?,?
COc1ccc(-c2[nH]ncc2CN(C)Cc2ccccn2)c(OC)c1,13µM*,21,0%,27%
COc1ccc(CCNC(=O)c2ccc3c(Cl)c4c(nc3c2)CCCC4)c(OC)c1,.,-94*,.,.
COC(=O)c1ccc2c(c1)c(-c1ccccc1)c(-c1ccccc1)n2C,.,-12,.,7.1µM*
O=C(NCC(c1ccco1)N1CCCC1)c1cc2ccccc2s1 (configuration not stated),4.1µM*,-11,2.6µM*,-19%
Cc1ccc(CCNC(=O)CCCc2nnc3n(C)c(=O)c4sccc4n23)cc1,.,-13,.,.
CCC(Sc1nnc(C)n2c1cc1occc12)C(=O)Nc1ccccc1OC (configuration not stated),.,-22,.,.
Cc1ccc(OCCN2CCN(C(=O)CCC(=O)Nc3nnc(CC(C)C)s3)CC2)cc1,0.33µM*,-31,12µM*,-73%
N=c1c(C(=O)NCCN2CCOCC2)cc2c(=O)n3ccccc3nc2n1Cc1ccc(F)cc1,10µM*,-27,9.3µM*,?
COc1cccc(/C=N/NC(=O)CCn2c3ccccc3c3ccccc32)c1,-25%,49,-15%,-22%
CCc1ccc(CNC(=O)c2nn(-c3ccc(OC)c(Cl)c3)c(=O)c3c2c2ccccc2n3C)cc1,.,5,.,.
CC(C)c1ccc(Nc2c(-c3ccsc3)nc3ccc(Cl)cn23)cc1,.,21,.,.
CC1(C)Cc2c(c(N3CCOCC3)nc3sc4c(NCc5ccccc5)nnnc4c23)CS1,1µM*,?,.,-21%
O=[N+]([O-])c1ccc(C[n+]2cccc3c4ccccc4ccc32)cc1,17%,-81*,14%,-29%
CCS(=O)(=O)N1CCC(C(=O)NCCCN2CCC(Cc3ccccc3)CC2)CC1,9.3µM*,4,-2%,0%
CC1(C(=O)N2CCC(CC3CC(c4ccc(Cl)cc4)=NO3)(C(=O)NCC3CCCCC3)CC2)CC1 (configuration not stated),1.5µM*,-5,?,?
O=C(Cc1cccc2ccccc12)NC(NC(=S)Nc1ccccc1Cl)C(Cl)(Cl)Cl (configuration not stated),13%,-39,?,?
CCCCOc1cccc(NC(=O)CSc2nnc(C)s2)c1,.,2,.,.
Cc1ccc(Cc2c(C)nc3nc(SCC(=O)NCCC(C)C)nn3c2C)cc1,.,-10,.,.
COc1ccc(-c2c[n+]3c(n2-c2ccccc2)CCCCC3)cc1,?,-96*,1µM*,4%
COc1ccccc1NS(=O)(=O)c1ccc2oc(SCc3ccc(C#N)cc3)nc2c1,9.3µM*,-84*,-24%,11µM*
COCCn1nnnc1C(c1cccc(OC)c1OC)N1CCN(C(=O)c2ccco2)CC1 (configuration not stated),19%,4,2%,24%
COc1ccccc1CCNC(=O)Cn1ccc2cc(S(=O)(=O)N3CCCCC3)ccc21,.,-8,.,.
NC(=O)c1oc2ccccc2c1NC(=O)c1ccc([N+](=O)[O-])o1,-20%,-102*,9.3µM*,?
CCN(C(=O)C(C)Sc1ccc(S(=O)(=O)N2CCOCC2)cn1)c1ccccc1 (configuration not stated),?,58,13µM*,-6%
COCCOC(=O)c1c(C)nc(SCC(=O)Nc2ccc(OC)cc2)c(C#N)c1-c1ccco1,7%[5.75 µM],29,.,-11%
CCc1cccc(C)c1NC(=O)CSc1nnc(CC)n2c1cc1occc12,.,-69*,.,.
COc1cccc(C2=CC(c3ccc(N(C)C)cc3)n3nnnc3N2)c1 (configuration not stated),0%,-9,31%,-26%
